Test results published in PubChem BioAssay AID1508600 (Functional Genomics Laboratory (NCATS/FGL), 2020).
Screen size: about 53,000 sequences; about 3,700 (7%) were called active.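 Rule for the calls: active = gene knockdowns whose robust z-score for IL-1 alpha signal is at least 2 or at most -2, so actives lie on both sides; inactive = the rest.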 The sample as a whole holds a higher share of actives than the screen did.

Assay: Components of the Cytosolic LPS Sensing Pathway: Gene Identification via Genome-wide siRNA Screen;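 note: robust z of the log signal after scaling to non-targeting control siRNA wells of the plate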
Details: RAW264.7 macrophages, IL-1a HTRF, actives lie on both sides, screened at 100 nM (by protocol), cells primed 5 h with Pam3CSK4 first
In short: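 Cells (RAW264.7, 1×10^4 per well) were transfected with siRNA at 100 nM and cultured 48h at 37 degrees C. Pam3CSK4 was added for 5 hours; LipidA transfection followed for 24 hour. IL-1a was then measured by HTRF.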

| Sequence | z-score |
| --- | --- |
| GCUCAUCUCGAUUUGACUGTT against Cln3 | -1.67 (inactive) |
| GGAAAUGUACCUGUUUGUUTT against Dnase1l2 | 0.928 (inactive) |
| GGUCAUACUCUAAUCGGACTT against Ctss | 0.672 (inactive) |
| GCCUCUCUCUAUCUAUGCATT against Tob2 | -2.2 (active) |
| GGAGCACAGAAAACACAAGTT against Ncan | 3.41 (active) |
| GGAAGAGACUUAUAAUGGUTT against Olfr1214 | 1.28 (inactive) |
| GGAUGCUGAGCUUUCUGACTT against Fchsd1 | 0.476 (inactive) |
| GCAGUUGGCAGGCUAAAAATT against Mff | 1.98 (inactive) |
| GCCAGACUGGAGGUAAAAUTT against Serpinb10 | -2.24 (active) |
| GGAUCAAGAAUUAAUGUCUTT against Nes | -0.349 (inactive) |
| GCCACCCUUCUGGAGAUUCTT against Gm6787 | 1.49 (inactive) |
| GGAAAACACCUACCUGUGGTT against Slc25a3 | -1.48 (inactive) |
| CCACUAAAAUCUUACUGGATT against Scn7a | 0.671 (inactive) |
| GGGAACUUUUUUGAUGGGCTT against Psmb2 | -1.13 (inactive) |
| GGAUCAAUGAUACAACUGATT against Il1r1 | -0.976 (inactive) |
| GGACAAGGCCAAGCUAUAATT against Cntnap2 | -1.47 (inactive) |
| GGACUUCUCAUCCUAUUUATT against Iah1 | -0.638 (inactive) |
| CCAUAAGGUAACCUGUACATT against Serpinb1c | -0.244 (inactive) |
| GGACAAAGAGAAUGAUGGATT against Cdc25b | -1.68 (inactive) |
| GGUCUGAAGAAGAUUCUGGTT against Unc45a | 0.33 (inactive) |
| GCUGACCUUCAUUCAUAUATT against Vmn1r27 | -2.06 (active) |
| GGAAUUGUAGAAAGUGUUGTT against Adh4 | 1.66 (inactive) |

| Sequence | z-score |
| --- | --- |
| GGAUCACGUUUCAAACAUCTT against Mtmr12 | 0.296 (inactive) |
| GAAGCAGGCCUGGGAUCUUTT against Vmn1r41 | 2.01 (active) |
| GCUUGGAAGACAUUGACCCTT against Brsk2 | -0.996 (inactive) |
| GGGAAUUGCCUCAGCUAAGTT against Men1 | 2.95 (active) |
| GGACAAGAGGUACACAAACTT against Eif3d | 2.83 (active) |
| GGCCUUGGUGAAAAUGCAGTT against Plaat1 | -2.07 (active) |
| GGGAAAUUUAAAAACCUGGTT against Hoxa2 | -0.139 (inactive) |
| GGCCAUCUAAUGACCUUCATT against Madd | -2.7 (active) |
| GGGUCAAGUUUACAGAUGATT against Luc7l | 0.0159 (inactive) |
| GGAAGAAGGUACAUUUCAGTT against Ankrd42 | 0.362 (inactive) |
| GGGUUGGAACAAGGUAAUUTT against Usp16 | -0.546 (inactive) |
| CCUGGUCACUCCAAACCCATT against Zfp950 | -2.11 (active) |
| CCUACUUCCGAGGUUUCUUTT against Ifnz | -0.493 (inactive) |
| CCUGCUGGGAUUUAUUCAATT against Pmvk | 2.52 (active) |
| GGGAGCAAAUUAGAGAAAUTT against Gsk3b | 0.884 (inactive) |
| CCAUUGAACAGCAGAUUGGTT against Atp7a | 0.81 (inactive) |
| GGAAUAUCCCAACAUCUGUTT against Upp1 | -0.899 (inactive) |
| CCCUCAUGUUUAGCGAGCATT against Kcnj3 | 0.644 (inactive) |
| GCCAAGAUCCCACCAGUUATT against Neurl1b | 0.639 (inactive) |
| CCUUCUAAUUAUCACCAAATT against Arhgap18 | -0.102 (inactive) |
| GGAUGUCUAACCCAAAUAGTT against Ly6e | 2.74 (active) |
| GGUCAAGAGGAGGGUACCUTT against Foxred2 | 0.313 (inactive) |

| Sequence | z-score |
| --- | --- |
| GGAGAUCUUAGAGAAAUUATT against Pak1 | -0.956 (inactive) |
| GGUUUCUUCUUCUGUUCAUTT against Ostc | 1.13 (inactive) |
| GCUGCUGAUAACAUCCGACTT against Golga5 | 0.554 (inactive) |
| GGCCUACAUACUCCUGAAGTT against Ttc21a | -1.28 (inactive) |
| GGACAUCGUGCUCUAUCUCTT against Nrarp | -1.07 (inactive) |
| GGAAUGUUCCUUCGAGCAGTT against Ccdc28b | -0.197 (inactive) |
| GGAAACAUAACCUUCAAUGTT against Wdr3 | 1.13 (inactive) |
| GCGUUUCACGUACCUUCCUTT against Nfatc1 | 1.22 (inactive) |
| GGCCAGGUAACUCUUACAATT against Trpv1 | 1.12 (inactive) |
| GCAAAGAGGCCUAAUUGAATT against B2m | 1.16 (inactive) |
| GCUAUACGAAGACUUCAGCTT against Hdhd3 | 0.972 (inactive) |
| GGCAGGAAAACUGCCAAUGTT against Gm6034 | 1.36 (inactive) |
| GGGUGUAUUACCUCUCUCUTT against Pygl | 2.12 (active) |
| GCUGCACUUGAAAUCCGAGTT against Atg2b | 1.49 (inactive) |
| GCUUUCAAGUGGUUAUGAATT against Nsun6 | 0.0136 (inactive) |
| GGUCUUGGAGGAUCCCAAUTT against Tex13a | -1.55 (inactive) |
| GGAAGUCUGCCUGUUCUUGTT against Galnt10 | 0.744 (inactive) |
| GGCCUGACUUUUUGUCUUATT against Klhl15 | 1.09 (inactive) |
| CAUUGUCAUUCUAGUUGCATT against Olfr1251 | 0.64 (inactive) |
| CGAUCCUCAUCUUUAUAUATT against Agbl1 | -0.33 (inactive) |
| GGUCAACAGAAUGAAAAAUTT against Runx1t1 | -0.211 (inactive) |
| CGUUGCUGUUGUGGUCUUGTT against Olfr1232 | -2.71 (active) |

| Sequence | z-score |
| --- | --- |
| GCCACGACCUGGAACAACUTT against Taf6l | -0.479 (inactive) |
| GCGGUCCAUCAUCAAACUCTT against Rpap2 | -1.3 (inactive) |
| GGGUUUCUUGUUGGUUUUATT against Dock5 | 2.29 (active) |
| GGGCUGCUCACAAUUUAUATT against Tmem135 | 1.17 (inactive) |
| GGAUUUUGCCUAAAAUACATT against Sephs1 | 0.179 (inactive) |
| GGCCCAAGAGAAUAUCCAGTT against Gm6460 | 0.281 (inactive) |
| GGACAAAAUCACCUCACUUTT against Olfr1135 | -3.29 (active) |
| GGUUAUGCCUUCAGUGAAGTT against Prep | -0.14 (inactive) |
| CCCUACAGUACUAAUCAAATT against Ptgs2 | 0.6 (inactive) |
| CGACCACAUUAUUGGGUUUTT against Senp8 | 2.62 (active) |
| CCUGAUCUAAUCCUAAAUGTT against Pgr | -0.171 (inactive) |
| GGGAUUCGGUGAAGAUUUGTT against Nfe2l1 | -0.736 (inactive) |
| GCCCUUUCGCCUAUGGUUUTT against Tedc1 | 0.931 (inactive) |
| GCUUGUUCAGGAAAUGAAATT against Tmcc3 | -1.15 (inactive) |
| CCUCACCCUUUCCAAAAAATT against Polr2f | -1.03 (inactive) |
| GCUCUUGUUAUUUACGUCGTT against Lgi1 | 0.478 (inactive) |
| GCCUAUCUGUGACUGACCUTT against LOC433501 | -0.171 (inactive) |
| GGUGAAGCGAAUUCUCUACTT against Upb1 | -0.362 (inactive) |
| GGUAGACUGAACUUCAGCATT against Larp6 | -1.31 (inactive) |
| GGCCAGAGGACUAUGUUAUTT against C1s2 | 1.24 (inactive) |
| GGAUGCAGAGACCUAUUUCTT against Cacng5 | -0.158 (inactive) |
| GUGUGCUAUGAGCAAUGCCTT against Sprr2a1 | -1.34 (inactive) |

| Sequence | z-score |
| --- | --- |
| GGGAAAAUGGCUUAACCGUTT against Siglecg | 0.703 (inactive) |
| GCCCUGGAUCAUUGAGUGATT against Atp2b1 | 0.749 (inactive) |
| GCAAGUACGCUGCUCUGUCTT against Eif4b | 0.397 (inactive) |
| GCCACAAUGGGCAGUCUUATT against Kcp | 0.0139 (inactive) |
| GGCAUUUAGUAAAACCCUUTT against Rnf144a | -2.43 (active) |
| GGGUUUGAUUCAUCAAAAATT against Peli1 | 0.314 (inactive) |
| GUGAUGUGGCCAUGUCAAUTT against Olfr641 | -2.61 (active) |
| GGCAUUGACCCUUCUUGGATT against Stam2 | -0.395 (inactive) |
| CCUAAGGAAGAUAAACCGGTT against Sh2d7 | -2.43 (active) |
| GCAUAUCUAUAACAGAGCCTT against Rnase2a | -1.23 (inactive) |
| GCUUGGAAGGGACUUCAAUTT against Trp73 | 2.97 (active) |
| CGGUUAACUGGAAAGUGCGTT against Tmem132e | 2.99 (active) |
| GGCUUUCAAGCUAACUGAUTT against Sf3b2 | -2.39 (active) |
| GGAAGGUGGAGAAAAUCCGTT against Hhipl2 | 0.585 (inactive) |
| CCAAGCUUAUUGACAAUGATT against Spta1 | 0.213 (inactive) |
| GGCAGUUCUCCAGUGCUUUTT against Mtss1 | -1.32 (inactive) |
| GGGAAGAAGAUGGAAUUUATT against Smoc1 | 1.22 (inactive) |
| GCAUGUCGCCUUGAAAUUATT against Cpne4 | 0.202 (inactive) |
| GGGAGUUUCCAGAUGUUUUTT against Gclm | 0.0729 (inactive) |
| GGUGCUCAAAGAAUGCAUUTT against Prkar1b | 0.367 (inactive) |
